One assay has as its target T1, FLI1 (Homo sapiens, UniProt Q01543 1-452).
T1 sequence: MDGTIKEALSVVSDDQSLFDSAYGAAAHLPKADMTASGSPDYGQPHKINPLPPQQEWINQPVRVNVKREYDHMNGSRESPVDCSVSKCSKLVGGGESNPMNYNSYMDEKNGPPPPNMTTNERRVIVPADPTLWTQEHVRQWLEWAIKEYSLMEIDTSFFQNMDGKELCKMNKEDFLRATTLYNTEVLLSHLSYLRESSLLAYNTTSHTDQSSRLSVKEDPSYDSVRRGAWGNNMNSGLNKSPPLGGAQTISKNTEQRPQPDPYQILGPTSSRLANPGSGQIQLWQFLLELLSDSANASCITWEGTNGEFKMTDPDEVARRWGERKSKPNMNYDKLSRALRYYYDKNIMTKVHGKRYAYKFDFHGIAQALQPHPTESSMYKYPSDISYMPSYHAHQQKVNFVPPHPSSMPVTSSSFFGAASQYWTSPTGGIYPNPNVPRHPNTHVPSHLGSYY
Nature of the assay: DAPPL (digital affinity profiling via proximity ligation, sequencing); 10 mM Tris-HCl pH 7.5, 50 mM NaCl, 1 mM DTT, 4% glycerol, room temperature, 30 min; GST-TFs on glutathione beads, 16-mer random dsDNA library, 0.1% formaldehyde crosslink after washing; high values mean tight binding. The following applies: protein: recombinant; tags: N-terminal GST; dsDNA, one strand shown. Put shortly:
(§1)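 Pools were built from human transcription factors expressed in yeast as GST fusions, captured on glutathione beads and DNA-barcoded, along with a tag-only sample. Incubation with 200 nmole of a 16-mer random double-stranded DNA library lasted 30 min at room temperature in Tris/NaCl/DTT/glycerol buffer, and was followed by washing, 0.1% formaldehyde crosslinking, proximity ligation, PCR amplification and Illumina NextSeq500 sequencing. Binding signal is the quotient of each hexamer's read frequency for a factor and its frequency for the tag-only sample.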
As for CGGATG, the binding signal is 1.53 fold enrichment (6-mer frequency, TF over GST control).
Still for that read-out and setting: the result for CCATAC reads 1.23 fold enrichment (6-mer frequency, TF over GST control).
On to AACAGG, for which the binding signal was 1.2 fold enrichment (6-mer frequency, TF over GST control).
Consider GTAACA, for which the binding signal is 1.24 fold enrichment (6-mer frequency, TF over GST control).
Still for that read-out and setting: with GCGCCT the figure was 1.09 fold enrichment (6-mer frequency, TF over GST control).
As for TGTCCG, the binding signal was 1.47 fold enrichment (6-mer frequency, TF over GST control).
Regarding GCACAT, the binding signal is 1.16 fold enrichment (6-mer frequency, TF over GST control).
In the case of CGGCAT, the binding signal is 1.07 fold enrichment (6-mer frequency, TF over GST control).
Same read-out and setting: with CACTCA the figure was 1.06 fold enrichment (6-mer frequency, TF over GST control); with GTATGC, 1.22 fold enrichment (6-mer frequency, TF over GST control); with CACAAT, 1.12 fold enrichment (6-mer frequency, TF over GST control).
As for CGACCG, the binding signal was 1.2 fold enrichment (6-mer frequency, TF over GST control).
Regarding CCGCCC, the binding signal was 1.33 fold enrichment (6-mer frequency, TF over GST control).
For GATGTC, the binding signal is 1.25 fold enrichment (6-mer frequency, TF over GST control).
Consider CCACCC, for which the binding signal is 1.17 fold enrichment (6-mer frequency, TF over GST control).
On to TTGGCC, for which the binding signal was 1.22 fold enrichment (6-mer frequency, TF over GST control).
On the same count and under the same terms, with GTACCT the figure was 1.36 fold enrichment (6-mer frequency, TF over GST control).
As for GATGCG, the binding signal was 1.07 fold enrichment (6-mer frequency, TF over GST control).
As to CATGGT, the binding signal was 1.25 fold enrichment (6-mer frequency, TF over GST control).
Regarding CGCCGC, the binding signal was 1.35 fold enrichment (6-mer frequency, TF over GST control).
Same read-out and setting: with CTGTCA the figure was 1.21 fold enrichment (6-mer frequency, TF over GST control); with GCCGAC, 1.19 fold enrichment (6-mer frequency, TF over GST control); with GCACAA, 1.1 fold enrichment (6-mer frequency, TF over GST control).
As to ACATGT, the binding signal is 1.23 fold enrichment (6-mer frequency, TF over GST control).
Regarding CTGGTC, the binding signal was 1.11 fold enrichment (6-mer frequency, TF over GST control).
Turning to CCAAAC, the binding signal is 1.02 fold enrichment (6-mer frequency, TF over GST control).
Turning to ACAGGA, the binding signal was 1.15 fold enrichment (6-mer frequency, TF over GST control).
As for AGTGGC, the binding signal is 1.31 fold enrichment (6-mer frequency, TF over GST control).
The same measure, in the same setting: with ACAAAC the figure was 1.15 fold enrichment (6-mer frequency, TF over GST control); with CACACG, 1.14 fold enrichment (6-mer frequency, TF over GST control); with CCCATC, 1.19 fold enrichment (6-mer frequency, TF over GST control).
For CCGGTT, the binding signal was 1.88 fold enrichment (6-mer frequency, TF over GST control).
For CAAATG, the binding signal is 1.11 fold enrichment (6-mer frequency, TF over GST control).
CCGGTA: the binding signal was 1.48 fold enrichment (6-mer frequency, TF over GST control).
The same measure, in the same setting: with CATCAC the figure was 1.1 fold enrichment (6-mer frequency, TF over GST control); with CTGTGC, 1.09 fold enrichment (6-mer frequency, TF over GST control).
Consider GAAGCG, for which the binding signal is 1.37 fold enrichment (6-mer frequency, TF over GST control).
Turning to CAATGC, the binding signal was 1.21 fold enrichment (6-mer frequency, TF over GST control).
On the same count and under the same terms, with GTCACA the figure was 1.11 fold enrichment (6-mer frequency, TF over GST control).

Another assay concerns the target T2, ELK1 (Homo sapiens, UniProt P19419 1-428).
T2 sequence: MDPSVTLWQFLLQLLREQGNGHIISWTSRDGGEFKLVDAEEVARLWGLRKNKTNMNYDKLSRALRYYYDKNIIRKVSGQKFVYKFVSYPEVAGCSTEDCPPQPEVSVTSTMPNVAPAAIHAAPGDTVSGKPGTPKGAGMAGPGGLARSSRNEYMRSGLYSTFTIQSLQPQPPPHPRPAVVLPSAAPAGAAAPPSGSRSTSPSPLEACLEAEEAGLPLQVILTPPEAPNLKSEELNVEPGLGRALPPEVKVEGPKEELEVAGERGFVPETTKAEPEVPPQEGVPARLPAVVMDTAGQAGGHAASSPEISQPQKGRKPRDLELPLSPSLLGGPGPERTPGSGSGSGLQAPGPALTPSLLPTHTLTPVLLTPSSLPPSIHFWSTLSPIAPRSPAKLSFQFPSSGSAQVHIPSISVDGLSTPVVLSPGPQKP
The description is as above. To be noted: protein: recombinant; tags: N-terminal GST; dsDNA, one strand shown. Put shortly: as §1
In the case of CGGATG, the binding signal is 1.66 fold enrichment (6-mer frequency, TF over GST control).
The same measure, in the same setting: with CCATAC the figure was 1.07 fold enrichment (6-mer frequency, TF over GST control); with AACAGG, 1.16 fold enrichment (6-mer frequency, TF over GST control); with GTAACA, 1.1 fold enrichment (6-mer frequency, TF over GST control).
The same measure, in the same setting: with GCGCCT the figure was 1.19 fold enrichment (6-mer frequency, TF over GST control); with TGTCCG, 1.42 fold enrichment (6-mer frequency, TF over GST control); with GCACAT, 1.05 fold enrichment (6-mer frequency, TF over GST control).
For CGGCAT, the binding signal was 1.13 fold enrichment (6-mer frequency, TF over GST control).
Turning to CACTCA, the binding signal was 1.17 fold enrichment (6-mer frequency, TF over GST control).
As for GTATGC, the binding signal was 1.24 fold enrichment (6-mer frequency, TF over GST control).
The same measure, in the same setting: the result for CACAAT reads 1.07 fold enrichment (6-mer frequency, TF over GST control); that for CGACCG, 1.19 fold enrichment (6-mer frequency, TF over GST control); that for CCGCCC, 1.39 fold enrichment (6-mer frequency, TF over GST control).
Same read-out and setting: the result for GATGTC reads 1.37 fold enrichment (6-mer frequency, TF over GST control).
As to CCACCC, the binding signal was 1.28 fold enrichment (6-mer frequency, TF over GST control).
The same measure, in the same setting: with TTGGCC the figure was 1.24 fold enrichment (6-mer frequency, TF over GST control); with GTACCT, 1.16 fold enrichment (6-mer frequency, TF over GST control); with GATGCG, 1.14 fold enrichment (6-mer frequency, TF over GST control).
With CATGGT, the binding signal is 1.29 fold enrichment (6-mer frequency, TF over GST control).
